The list is not random: actives were taken first. Their share in the collection is about 3%.
SENP8 block-1 – inhibitors of human SENP8 protease | Q96LD8 | recombinant SENP8, Nedd8 substrate fluorescence | inhibition, % at 20 µM | 360,000 compounds, 0.64% hits; in the data active = inhibition mostly above about 40%, no sharp cut-off; inactive = mostly below about 27%
Target sequence (Q96LD8 whole entry, looked up): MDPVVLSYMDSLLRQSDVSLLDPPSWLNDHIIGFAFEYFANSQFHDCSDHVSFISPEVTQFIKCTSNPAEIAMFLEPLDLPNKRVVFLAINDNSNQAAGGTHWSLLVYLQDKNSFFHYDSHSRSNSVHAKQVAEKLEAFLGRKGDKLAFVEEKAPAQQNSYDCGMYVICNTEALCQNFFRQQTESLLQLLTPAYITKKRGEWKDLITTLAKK
SENP8 block-2 – inhibitors of human SENP8 protease | Q96LD8 | purified SENP8, Z-RLRGG-aminoluciferin cleavage, luminescence | inhibition, % at 10 µM | 330,000 compounds, 1.2% hits | AID 2540; in the data active = inhibition above about 50%
PPC-1+TRAIL kill – PPC-1 cancer cell killing with TRAIL present; PPC-1 cells + TRAIL, ATPLite viability luminescence; cell killing (% activity), % at 4 µM or 5 µM; 220,000 compounds, 0.41% hits;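 active = cell killing above 50% in the first pass at 4 µM, then a duplicate retest at 5 µM averaging 50% or more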;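 note: plate controls were cells with TRAIL plus DMSO for no effect and medium-only wells lacking cells for full effect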
C8 TRAIL sens – sensitizes caspase-8 expressing cells to TRAIL. NB7+C8 cells + TRAIL, ATPlite viability luminescence. inhibition (viability loss, TRAIL sensitization), % at 10 µM. 360,000 compounds, 1% hits;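 active = compounds causing at least 50% loss of cell viability in the single-dose screen, relative to plate controls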
SENP6 inh – SENP6 protease inhibition. Recombinant SENP6 catalytic domain, aminoluciferin luminescence. inhibition, % at 10 µM. 330,000 compounds, 1.8% hits;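 active = inhibition above about 50% at the single tested dose, limit read from the data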;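 note: plate controls were DMSO wells with enzyme for no effect and DMSO wells lacking enzyme for full effect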
Target sequence (Q9GZR1 628-1112 limits assumed): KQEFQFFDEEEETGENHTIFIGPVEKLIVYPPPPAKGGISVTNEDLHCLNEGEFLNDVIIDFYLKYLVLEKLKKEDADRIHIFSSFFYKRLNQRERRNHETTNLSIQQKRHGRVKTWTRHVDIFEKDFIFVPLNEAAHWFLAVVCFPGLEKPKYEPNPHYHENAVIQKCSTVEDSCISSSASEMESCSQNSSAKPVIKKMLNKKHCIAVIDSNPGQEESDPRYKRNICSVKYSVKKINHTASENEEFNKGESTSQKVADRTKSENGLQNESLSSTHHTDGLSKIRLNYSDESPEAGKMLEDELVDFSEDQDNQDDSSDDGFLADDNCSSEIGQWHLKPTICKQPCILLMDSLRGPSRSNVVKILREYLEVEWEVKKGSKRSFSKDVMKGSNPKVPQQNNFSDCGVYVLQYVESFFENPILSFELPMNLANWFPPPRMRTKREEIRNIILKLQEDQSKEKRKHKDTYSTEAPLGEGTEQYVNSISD
SENP7 inh – blocks the human protease SENP7 | inhibition, % at 5 µM | 330,000 compounds, 1.5% hits | recombinant SENP7, Z-RLRGG-aminoluciferin luminescence, 40 min;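 active = inhibition above about 50% at the single test dose, limit read from the data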;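 note: plate controls were DMSO with enzyme for no effect and no enzyme buffer wells for full effect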
* marks the source's active call; other numbers are inactive results; i = inactive; · = not tested or not shown.

SMILES | SENP8 block-1 | SENP8 block-2 | PPC-1+TRAIL kill | C8 TRAIL sens | SENP6 inh | SENP7 inh
CCN(C(=O)COC(=O)c1cccnc1SC)c1c(N)n(Cc2ccccc2)c(=O)[nH]c1=O | -0.1 | 6.4 | · | -4.1 | 10.8 | 2.2
CCOC(=O)C1=CCN(S(=O)(=O)c2ccccc2Cl)C1c1cccc(F)c1 (centres undefined) | 9.0 | · | · | 70.9* | · | ·
N#CC(C#N)=NNc1ccc(S(=O)(=O)N2CCCCC2)cc1 | 47.1* | 3.0 | 13.3 | 2.9 | 16.8 | -0.7
CC12CCC(C/C1=N\N=C1\NC(=O)/C(=C\c3ccc(Cl)cc3)S1)C2(C)C (centres undefined) | 40.3* | -18.9 | -1.0 | 2.2 | -5.7 | -3.3
COc1ccccc1S(=O)(=O)N(C)C[C@@H]1OCc2cnnn2CCCC(=O)N([C@H](C)CO)C[C@H]1C | 14.4 | · | · | -25.9 | · | ·
Cc1ccc(C(=O)Oc2ccc(C(=O)COC(=O)c3cnccn3)cc2)cc1 | 26.3 | -4.1 | 0.9 | 50.6* | 1.7 | 3.5
Cc1ccc(N2CCN(C(=O)c3cc(-c4ccc(F)cc4)[nH]c3C)CC2C)cc1 (centres undefined) | 12.7 | -1.3 | · | 8.9 | -6.3 | -3.1
CCN(CC)CC(=O)Nc1cccc2c1C(=O)c1ccccc1C2=O | 40.1* | -4.0 | -12.4 | 0.7 | 1.4 | 0.1
O=C(CCN1C(=O)NC2(CCCC2)C1=O)Nc1ccc(-c2nc3ccccc3s2)cc1 | i | 17.1 | · | 56.1* | 18.5 | 11.6
O=C1C(Cl)=C(NCc2ccco2)C(=O)c2ccccc21 | 46.3* | · | · | 42.2 | · | ·
CCOc1cc(C2CC(=O)N3CN(C4CCCCC4)CSC3=C2C#N)ccc1O (centres undefined) | 66.3* | -0.7 | -11.0 | 3.5 | 13.9 | 25.2
COc1ccc(-c2cc(C(=O)OCC(=O)Nc3ccc4c(c3)OCO4)c3ccccc3n2)cc1 | -403.0 | -10.9 | 31.2 | 55.9* | 5.5 | 3.3
CC(NC(=O)C(=O)NCCN1CCN(C(=O)c2ccc([N+](=O)[O-])cc2)CC1)c1ccccc1 (centres undefined) | 19.2 | -7.4 | · | -2.0 | -2.7 | -2.6
O=C(OCc1cccc(F)c1)c1ccc2c(=O)n3c(nc2c1)CCC3 | -158.2 | -5.5 | 7.8 | 17.1 | 5.3 | 5.8
CCCN(C(=O)CCNC(=O)c1ccc(Cl)cc1)c1c(N)n(Cc2ccccc2)c(=O)[nH]c1=O | 5.0 | -7.3 | · | 0.3 | -18.0 | 7.2
O=C(Cc1nc(=O)c2ccccc2s1)Nc1ccccc1 | -137.4 | 1.9 | 29.0 | 20.4 | 46.3 | 92.0*
C=C1CC2(CC(c3ccccc3)OC(c3ccccc3)C2)OC1=O (centres undefined) | -3.5 | · | · | 64.2* | · | ·
CC(C)(C)N(Cc1ccccc1)C(=O)COC(=O)CCN1C(=O)C2CC=CCC2C1=O (centres undefined) | 6.9 | 8.1 | · | 9.7 | -5.8 | 8.5
CC1(C)S[C@@H]2[C@H](NC(=O)C(NC(=O)N3CCNC3=O)c3ccccc3)C(=O)N2[C@H]1C(=O)O (some centres undefined) | 9.4 | -12.4 | · | -11.3 | 0.7 | -14.9
O=C1c2ccccc2C(=O)N1CCc1ccccn1 | 14.9 | 2.1 | 7.1 | -8.2 | -16.7 | 3.5
Cc1cc(C)c(C)c(S(=O)(=O)N2CCN(CC(=O)c3c(N)n(Cc4ccccc4)c(=O)n(C)c3=O)CC2)c1C | 11.9 | -4.7 | 20.4 | 60.9* | -11.3 | 2.2
COC1=C(c2ccccc2)C(=O)c2ccccc2C1=O | 91.9* | 3.0 | 1.2 | 0.0 | 28.4 | 12.7
CCCC(=O)NC(c1ccco1)c1cc([N+](=O)[O-])c2cccnc2c1O (centres undefined) | 53.3* | 5.8 | 3.8 | 5.3 | 15.3 | 7.3
O=C(Cn1cc(SCc2cccc(Cl)c2)c2ccccc21)N1CCOCC1 | 12.1 | 46.7 | 37.1 | 4.0 | -15.1 | 54.8*
CCOc1cc(/C=C/c2cc(C(=O)O)c3ccccc3n2)ccc1OC | -415.6 | 3.4 | 28.4 | 58.0* | -1.7 | 3.3
SMILES | SENP8 block-1 | SENP8 block-2 | PPC-1+TRAIL kill | C8 TRAIL sens | SENP6 inh | SENP7 inh
O=C(NCCc1ccc(Cl)cc1)C1CCC(CNc2c(N3CCCCC3)c(=O)c2=O)CC1 (centres undefined) | 6.7 | -8.3 | -1.2 | 51.1* | -11.6 | -6.9
N#Cc1nc(Nc2cc(F)cc(F)c2)c2ncn(CC(F)F)c2n1 | -156.5 | -19.8 | · | 28.3 | 0.7 | -0.4
CCOC(=O)c1sc2nc3c(SCC(=O)O)cc(C(=O)c4cc(F)ccc4O)cn3c(=O)c2c1C | -220.5 | · | 10.7 | 28.4 | · | ·
CC(C)c1ccc(NC(=O)Nc2nc(C(N)CCc3ccccc3)cs2)cc1 (centres undefined) | 17.7 | · | · | 95.1* | · | ·
N#Cc1ccsc1NC(=O)c1ccc(Cl)c([N+](=O)[O-])c1 | 20.7 | 93.9* | 5.1 | 25.5 | 96.1* | 91.5*
Cc1ccc(C23CC4CC(CC(C(=O)NC(C)C(N)=O)(C4)C2)C3)cc1 (centres undefined) | 6.9 | -1.5 | · | -31.5 | -26.3 | 5.1
CN1C(=S)SC(N(O)C(=O)Nc2ccccc2)C1(C)C (centres undefined) | 16.6 | 5.0 | 8.9 | -8.2 | 7.6 | 4.3
COc1ccc(-c2ccc(SCc3ccccn3)nn2)cc1OC | -0.7 | -20.7 | 11.6 | 3.9 | -57.4 | -5.0
COc1ccc(-c2csc(NC(=O)c3ccccc3OC)c2C(=O)O)cc1OC | -153.8 | -8.7 | · | 13.3 | 9.1 | 1.3
CCC(=O)Nc1nc2ccc([N+](=O)[O-])cc2s1 | 20.9 | -11.2 | 24.2 | 15.8 | 7.2 | 2.1
Cc1cccc(NC(=O)c2onc3c2CCCC3)c1C | 10.6 | 24.1 | -4.2 | 21.5 | 49.1 | 25.1
Cc1cccc(C(=O)NCC(c2ccc(F)cc2)N2CCOCC2)c1 (centres undefined) | 5.4 | 3.3 | 5.1 | -7.9 | 14.0 | 5.2
O=C(O)C(Cc1cccs1)c1cccs1 (centres undefined) | 13.5 | · | · | 19.1 | · | ·
CC(C)Cc1nc2oc3c(Cl)ncnc3c2c2c1CCC2 | -0.9 | -12.2 | 45.4 | 85.4* | -21.9 | -4.6
CCCCCCCCCCCCCCCC[n+]1ccc(C(N)=O)cc1 | 14.0 | 2.9 | 49.6 | 71.2* | -16.6 | 8.0
CCOC(=O)c1c(C)oc(=O)c(CC)c1O | 7.4 | · | · | -0.4 | · | ·
COc1cccc(/C=C2\CCc3ccccc3C2=O)c1 | 32.3 | 94.7* | -6.3 | 82.4* | 99.2* | 93.9*
Cc1ccc(N=Nc2c(=O)[nH]n3c(C)cc(C)nc23)cc1 | 48.9* | -9.7 | 11.7 | -9.6 | -15.5 | -10.0
Cc1nnc(NS(=O)(=O)c2ccc(Br)cc2)s1 | -1.2 | -6.2 | · | 10.4 | 9.7 | 9.7
COc1ccc(C(=O)NC(C)c2ccc(-n3ccnc3)cc2)cc1S(=O)(=O)N1CCOCC1 (centres undefined) | 18.3 | -16.5 | · | 11.3 | -10.6 | -6.2
Cc1ccccc1Nc1nc(N)nc(CCl)n1 | 28.6 | -2.0 | 13.8 | 90.9* | -22.6 | 1.4
Cc1cccc(N/N=C/c2ccc(O)c(O)c2O)c1 | 67.0* | 27.8 | 5.4 | -3.0 | 10.5 | 8.1
O=C(/C=C/c1c(Cl)cccc1Cl)Nc1ccncc1 | 7.9 | 43.3 | 10.6 | 7.9 | 60.5* | 53.2*
Cc1cc(C)c(C)c(OCC(O)CN2CCN(c3ccccn3)CC2)c1 (centres undefined) | 9.1 | 2.7 | · | 2.3 | -6.6 | -8.9
CC(C)(C)Nc1ncnc2c1cnn2-c1ccccc1 | 18.1 | 2.3 | 27.1 | 59.9* | 5.0 | 7.6
Cc1cc(-c2cc(C)c(N)cc2C)c(C)cc1N | 8.4 | · | · | -8.5 | · | ·
O=C(O)c1ccc(N/N=C/C=C/c2ccccc2)cc1 | -215.8 | 95.4* | 21.9 | 6.5 | 98.5* | 91.8*
COC(=O)C1=C(C)N(Cc2ccc(OC)cc2)C(=O)C1 | 5.4 | -10.7 | 10.9 | -8.9 | -1.6 | -5.0
